Assay outcomes as filed in PubChem.
This is a sample that favours compounds with a hit; in the whole collection about 0.89% have one here.
MEP2 TOR yeast – modulators of MEP2-GFP levels in yeast, primary screen, S. cerevisiae, multiplex flow cytometry, MLPCN library | S. cerevisiae MEP2-GFP strain, 3 h; 100% = DMSO control level | AID 2016, 2009 | GFP response vs DMSO, % at 10 µM | 330,000 compounds, 0.51% hits;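 active means GFP response versus DMSO above a set limit, roughly screen mean plus 3 SD, cut at about 180% in these data; inconclusive means fewer than 70 cells counted for a yeast strain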;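 further: median GFP fluorescence of the barcode-gated MEP2-GFP cells per well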
AGP1 TOR yeast – modulators of AGP1-GFP expression in yeast TOR pathway, primary screen, cell-based, multiplex flow cytometry, S. cerevisiae, MLPCN library; 3 h; GFP as percent of DMSO wells; GFP response vs DMSO, % at 10 µM; 320,000 compounds, 0.02% hits; AID 2066, 2009;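 active means GFP response relative to DMSO above a set limit, near screen average plus 3 SD, cut at about 150% in these data; inconclusive means fewer than 70 cells counted for the yeast strain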;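 further: median GFP channel fluorescence of the gated AGP1 strain per well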
CIT2-GFP yeast – modulators of CIT2-GFP expression in yeast, primary screen, S. cerevisiae, GFP fusion, multiplex flow cytometry, MLPCN library. S. cerevisiae CIT2-GFP strain, 3 h; 100 means same as DMSO wells. 320,000 compounds, 0.065% hits. GFP response vs DMSO, % at 10 µM. AID 2029, 2009;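 active means GFP response relative to DMSO above a set limit, near the screen mean plus 3 SD, cut at about 150% in these data; inconclusive means Fewer than 70 cells measured for a yeast strain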;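 further: ratio of well median GFP fluorescence to mean of DMSO wells on the plate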
LAP4 TOR yeast – modulators of LAP4-GFP expression in yeast, primary screen, S. cerevisiae, multiplex flow cytometry, MLPCN library; 320,000 compounds, 0.34% hits; 3 h; median GFP as percent of DMSO wells; GFP response vs DMSO, % at 10 µM;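 active means GFP response vs DMSO above a set limit, about the screen mean plus 3 SD, cut at about 150% in these data; inconclusive means under 70 cell events counted for the yeast strain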
RPL19A-GFP yeast – RPL19A-GFP expression modulators in yeast, primary screen, cell-based, S. cerevisiae, multiplex flow cytometry, MLPCN; S. cerevisiae RPL19A-GFP strain, 3 h; active compounds read low; percent response vs DMSO, % at 10 µM; 330,000 compounds, 0.3% hits; AID 2025, 2009;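 active means percent response vs DMSO below 50%; inconclusive means fewer than 70 events counted for the yeast strain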;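 further: median channel GFP fluorescence of the barcoded RPL19A-GFP strain; ratio of sample median GFP to plate DMSO average so 100% = DMSO; lower means less RPL19A-GFP as with rapamycin TOR inhibition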
LAP4 cherry2 – LAP4-GFP expression modulators in yeast, confirmation, cell-based, second cherry pick, flow cytometry | GFP response vs DMSO, % at 10 µM | shares compounds with LAP4 TOR yeast | 590 compounds, 20% hits | S. cerevisiae LAP4-GFP strain, 3 h | AID 2621, 2010;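 active means GFP signal as percent of the solvent control above about 150%, meaning raised reporter expression, limit read from the data; inconclusive means fewer than 70 cells counted in the well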;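 further: ratio of well median GFP fluorescence to plate DMSO mean so 100% = DMSO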
MEP2 cherry2 – modulators of MEP2-GFP levels in yeast, confirmation, S. cerevisiae, flow cytometry GFP, second cherry picks. shares compounds with LAP4 TOR yeast. S. cerevisiae MEP2-GFP strain, 3 h. GFP response vs DMSO, % at 10 µM. 590 compounds, 10% hits;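 active means GFP signal above 150% of the solvent control wells, that is a rise of more than half; inconclusive means fewer than 70 yeast cells counted in the well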;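 further: median channel GFP fluorescence of all gated yeast cells per well; ratio of median GFP to plate DMSO average so 100% = DMSO level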
RPL19A GFP CP2 – RPL19A-GFP modulators in TOR pathway yeast, confirmation, cell-based, S. cerevisiae, flow cytometry, second cherry pick; GFP response vs DMSO, % at 10 µM; S. cerevisiae RPL19A-GFP strain, 3 h; active compounds read low; 100% means same as DMSO wells; 590 compounds, 3% hits; shares compounds with LAP4 TOR yeast;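 active means under 65% GFP response relative to DMSO; inconclusive means yeast strain with under 70 measured events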;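 further: median GFP channel fluorescence per well over the all cells gate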
CIT2-GFP pick2 – modulators of CIT2-GFP expression in yeast, confirmation, flow cytometry, second cherry pick, single plex; shares compounds with LAP4 TOR yeast; 590 compounds, 8% hits; AID 2624, 2010; S. cerevisiae CIT2-GFP strain, 3 h; DMSO control wells read 100%; GFP response vs DMSO, % at 10 µM;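 active means GFP response vs DMSO above about 150%, limit read from the data; inconclusive means fewer than 70 events counted for a yeast strain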;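 further: median green fluorescence per well over all gated yeast cells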
AGP1-GFP pick2 – AGP1-GFP expression modulators, hit retest, confirmation, cell-based, flow cytometry, S. cerevisiae, cherry pick set 2 | shares compounds with LAP4 TOR yeast | S. cerevisiae AGP1-GFP strain, 3 h | percent response vs DMSO, % at 10 µM | 590 tested, under 10 active;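 active means over 150 percent of DMSO response; inconclusive means yeast strain measured with under 70 events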;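 further: median GFP channel fluorescence over all cells without mother daughter split; sample median GFP divided by mean DMSO control so 100% equals DMSO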
s288c autofluor – compound autofluorescence in yeast s288c, dose response, artefact control for yeast TOR pathway GFP screen, s288c strain; shares compounds with LAP4 TOR yeast; S. cerevisiae s288c, 520 nm autofluorescence, flow cytometry, 3 h; active compounds read high; zero means same as solvent-only cells; fluorescence change (kMESF span) at 33 µM; 610 tested, under 10 active;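 active means fluorescence span over the dose series, or activity score, above about 33, limit read from the data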
s288c autofl DR – autofluorescence of compounds in yeast s288c, dose response, artefact control for yeast TOR pathway GFP screen, primary hits, KU SAR, s288c parental. S. cerevisiae s288c parental, compound autofluorescence, flow cytometry, 3 h. 110 tested, under 10 active. AID 488829, 2010. shares compounds with LAP4 TOR yeast. fluorescence change (span) at 33 µM;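 active means fluorescence change span, or the activity score built from it, above 25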
TORC1 bypass – wild-type yeast growth inhibition sparing TORC1 bypass cells, mechanism study for yeast TOR pathway GFP screen, BY4741 wild type, TORC1 bypass strain; growth rating (0-3) at 30 µM; S. cerevisiae BY4741 spot growth rating, 48-72 h; active compounds read low; 120 tested, under 10 active; AID 504456, 2011; shares compounds with LAP4 TOR yeast;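 active means growth rating at most 1 for wild type yeast while the TORC1 bypass strain still grows fully, rated 3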
Starred values were filed as active, the others as inactive; ? = inconclusive; . = no result given; [ ] = remark or other dose.

SMILES | MEP2 TOR yeast | AGP1 TOR yeast | CIT2-GFP yeast | LAP4 TOR yeast | RPL19A-GFP yeast | LAP4 cherry2 | MEP2 cherry2 | RPL19A GFP CP2 | CIT2-GFP pick2 | AGP1-GFP pick2 | others
Nc1nc(NCc2ccco2)nc(Nc2ccccc2)c1[N+](=O)[O-] | 96 | 100 | 101 | 94 | 97 | . | . | . | . | .
COc1ccc(-c2c(C(=O)O)c(C(=O)O)c3n2CCC3)cc1 | 108 | 108 | 101 | 92 | 107 | . | . | . | . | .
Cc1cc(C)cc(NC(=O)COC(=O)COc2cccc3c2OC(C)(C)C3)c1 | 105 | 115 | 102 | 114 | 101 | . | . | . | . | .
CCCCn1c(N)c(N(CCOC)C(=O)c2sc3cc(F)ccc3c2Cl)c(=O)[nH]c1=O | 100 | 99 | 95 | 104 | 96 | . | . | . | . | .
Cc1cc(C)c(NC(=O)CN2C(=O)CC(C)S(=O)(=O)c3ccccc32)c(C)c1 (stereo not given) | 105 | 105 | 104 | 112 | 105 | . | . | . | . | .
Cc1ccc(NC(=O)c2cc(N3C(=O)C=CC3=O)ccc2Cl)cc1C | 91 | 100 | 66 | 115 | 70 | 156* | 168* | 78 | 106 | 88 | s288c autofluor=1.3
COc1ccc(OCC(=O)NNC(=S)NC(=O)C2CCCCC2)cc1 | 127 | 104 | 116 | 170* | 106 | 240* | 140 | 113 | 155* | 106 | s288c autofluor=2.4
CN(O)/C=c1/ccc2c(n1)C(=O)C=CC=2 | 98 | 87 | 116 | 275* | 90 | . | . | . | . | . | s288c autofluor=0.21
CC(Oc1ccc(Br)cc1)C(=O)Nc1nc(-c2ccccn2)cs1 (stereo not given) | 98 | 72 | 96 | 168* | 101 | . | . | . | . | . | s288c autofluor=1.1;s288c autofl DR=0.29;TORC1 bypass=3
COc1ccc(OC)c2nc(-c3cccnc3)ccc12 | 98 | 93 | 98 | 86 | 90 | . | . | . | . | .
CC(=O)c1ccc(N2CCN(C(=O)C3CCN(S(=O)(=O)c4ccc5c(c4)CC(C)N5C(C)=O)CC3)CC2)cc1 (stereo not given) | 94 | 109 | 90 | 183* | 86 | 104 | 105 | 100 | 107 | 99
O=C1C=CC[C@H](/C=C/C[C@@H](O)C[C@H](O)CCc2ccccc2)O1 | 113 | 105 | 101 | 108 | 101 | . | . | . | . | .
CCCCn1c(SCC(=O)N2CCCC2)nc2c1c(=O)n(C)c(=O)n2C | 100 | 96 | 101 | 97 | 99 | . | . | . | . | .
CCOCCCNC(=S)N1CCCC(c2nc3ccc(C)cc3[nH]2)C1 (stereo not given) | 107 | 112 | 111 | 111 | 120 | . | . | . | . | .
CC(=O)c1cccc(NC(=O)N2CCCC2C(=O)Nc2ccc3c(c2)OCO3)c1 (stereo not given) | 107 | 109 | 100 | 109 | 108 | . | . | . | . | .
Cc1ccc(-n2nc(C)c3c(C)c(CCC(=O)O)c(C)nc32)cc1C | 100 | 84 | 85 | 124 | 99 | . | . | . | . | .
COc1ccc(N2CCN(C(=O)c3ccccc3)CC2)c([N+](=O)[O-])c1 | 89 | 65 | 61 | 189* | 70 | . | . | . | . | . | s288c autofluor=-0.3
O=C(CSc1ncn[nH]1)NCc1ccc(Cl)cc1 | 101 | 96 | 98 | 95 | 105 | . | . | . | . | .
CN1C(=O)[C@@H]2C[C@@]3([C@@]45C[C@H]6C(=O)N(C)[C@@H](Cc7ccccc7)C(=O)N6[C@@H]4Nc4ccccc45)c4ccccc4N[C@H]3N2C(=O)[C@@H]1Cc1ccccc1 | 94 | 94 | 129 | 155* | 99 | 97 | 96 | 103 | 108 | 100
Cc1ccc(-c2nc(C=Nc3ccccc3)c(O)o2)cc1 | 101 | 98 | 90 | 113 | 103 | . | . | . | . | .
C=CCNC(=O)/C(C#N)=C/c1ccc(OS(=O)(=O)c2ccc(C)cc2)c(OC)c1 | 86 | 82 | 80 | 186* | 80 | 131 | 96 | 92 | 102 | 93
Cc1ccc(NC2CCCN(C(=O)CCCN3CCCCC3=O)C2)cc1C (stereo not given) | 106 | 94 | 95 | 74 | 111 | . | . | . | . | .
O=C(O)CCn1cc(/C=C\C(=O)c2ccc(Cl)cc2)c(-c2cccc(Br)c2)n1 | 99 | 100 | 100 | 92 | 99 | . | . | . | . | .
Cc1c(OCC(=O)NC(Cc2ccc(Cl)cc2)C(=O)O)ccc2c(-c3ccccc3)cc(=O)oc12 (stereo not given) | 105 | 104 | 107 | 98 | 100 | . | . | . | . | .
COc1ccc(NC(=O)COC(=O)C2CCN(C(=O)c3ccc(Cl)cc3)CC2)c([N+](=O)[O-])c1 | 97 | 97 | 98 | 105 | 95 | . | . | . | . | .
COc1ccc(-c2cc(C)no2)cc1S(=O)(=O)N1CCCN(Cc2ccc(F)cc2)C1 | 129 | 73 | 103 | 87 | 52 | 100 | 100 | 99 | 104 | 98
Cc1cc(C)cc(NC(=O)CN2CCC(NC(=O)Cc3ccccc3)CC2)c1 | 96 | 99 | 107 | 91 | 98 | . | . | . | . | .
CC1(C)CC(Nc2ccc(C(F)(F)F)cc2[N+](=O)[O-])CC(C)(C)N1 | 122 | 103 | 124 | 97 | 101 | . | . | . | . | .
O=C1NCCN(Cc2ccc(Cl)c(F)c2)C1CC(=O)N1CCc2ccccc2C1 (stereo not given) | 101 | 103 | 98 | 100 | 97 | . | . | . | . | .
COc1cc(CNC(=O)CCCCCCC(C)C)ccc1O | 154 | 123 | 109 | 158* | 87 | 160* | 211* | 110 | 188* | 107 | s288c autofluor=-0.2
